The list is not random: actives were taken first. Their share in the collection is about 9.6%.
bCat KO growth: beta-catenin-lacking colon tumor cell growth suppression. HCT116 beta-catenin knockout viability, CellTiter-Glo, 60 h; active compounds read low. viability, % at 10 µM. hit rate 1.5% among 140,000. AID 818;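 active = viability at or under a set limit, the compound median less 4 SD, cut at about 6% in these data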;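 note: 0% = Hyamine 1622 control at 20 µM and 100% = untreated cell control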
Ins promoter up: MIN6 insulin promoter up-regulation. MIN6 insulin promoter-GFP reporter, high-content imaging; active compounds read high. z-score at 5 µM. hit rate 0.3% among 190,000;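 active = z-score above 3 at 5 µM with at least 500 cells counted in the well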
HCT116 PTEN-null: suppresses growth of cells with PTEN deletion; HCT116 PTEN-null viability, CellTiter-Glo, 60 h; active compounds read low; viability, % at 10 µM; hit rate 1.2% among 140,000; AID 827;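 active = viability at or below a set limit, 4 SD under the median of all tested compounds, cut at about 3.7% in these data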;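 note: PTEN knockout HCT116 line with beta catenin targeted HCT116 as companion control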
Autophagy HCS: modulators of autophagy. MEF GFP-LC3 puncta imaging; test concentration mostly 10 µM. AID 463193. calls only at 10 µM (by protocol). hit rate 0.98% among 190,000;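 active = percentage of spot-positive cells more than 3 SD above its plate mean, without a fluorescence outlier flag or 80% toxicity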;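 note: spot-positive cell cutoff set from DMSO-treated cells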
Lmaj promast: Leishmania major promastigote growth inhibition; Leishmania major promastigotes, resazurin fluorescence viability; inhibition, % at 10 µM; hit rate 9% among 200,000; in the data active = inhibition above about 50%;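 note: promastigotes grown with compound for 44 hours at 28 °C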
Insulin prom inh: TRM-6 insulin promoter activity inhibition. TRM-6 cells (human fetal islet line), insulin promoter-eGFP reporter, imaging; reporter expression induced with tamoxifen. hit rate 0.9% among 130,000. inhibition, % at 2 µM;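 active = inhibition above the mean plus 3 SD, with well images judged a real hit on visual review, cut at about 60% in these data, passing the limit was not always enough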
Numbers without * were called inactive; i = inactive; . = no result given; + = active, no number.

SMILES	bCat KO growth	Ins promoter up	HCT116 PTEN-null	Autophagy HCS	Lmaj promast	Insulin prom inh
CC(C)c1ccc(NC(=O)NC2CCN(CC(=O)Nc3cccc4ccccc34)CC2)cc1	57	0.79	58	+	58*	5
COc1cc(OC)cc(C(=O)NCCCN2CCOCC2)c1	100	0.23	98	i	-1	19
CCCCn1c(CNC(=O)CCC)nc2ccccc21	90	-0.46	84	.	-3	.
COc1ccccc1C1(CCNS(=O)(=O)c2ccc(C)cc2)CCOC(C(C)C)C1 (configuration not stated)	38	-0.48	27	i	83*	.
COc1ccc(Cc2nc(-c3ccc(Br)o3)no2)cc1OC	86	0.52	83	i	11	.
CCCS(=O)(=O)c1snnc1C	93	.	100	i	-6	25
O=C(COC(=O)c1c2c(nc3ccccc13)CCCCC2)c1ccc(Cl)s1	78	-1.2	64	i	62*	.
CCOc1ccc(CN2CCN(Cc3[nH]c4ccccc4c3C)CC2CCO)cc1 (configuration not stated)	.	0.01	.	i	77*	-52
Cc1cccc(C)c1NC1=NC(=S)N(c2ccccc2)C12CCOC(C)(C)C2 (configuration not stated)	30	-0.45	24	i	10	-10
Cc1ccc(NC(=O)c2ccco2)c(NC(=O)c2cccs2)c1	106	-0.02	102	i	72*	-38
C/C(=N\NC(=S)Nc1cccc(C)c1)c1ccco1	.	-0.57	.	i	27	21
CC(Sc1nc(N)c2c3c(sc2n1)CSC(C)(C)C3)C(=O)Nc1ccccc1 (configuration not stated)	40	-1.1	35	i	22	.
O=C(Nc1ccc(N2CCCC2)c(Cl)c1)c1ccc([N+](=O)[O-])o1	.	0.88	.	i	101*	.
O=C(CSc1nnc(-c2ccco2)n1-c1ccccc1)NCc1ccco1	84	-0.95	84	i	0	81*
Cc1cccc(NC(=O)CN2C(=O)N/C(=C/c3cc(C)n(-c4ccncc4)c3C)C2=O)c1	85	-0.09	93	i	11	7
CCn1c(SCC(=O)NCc2ccco2)nnc1-c1c[nH]c2ccccc12	103	0.39	99	i	2	-58
CCN(Cc1ccccc1)c1ccc(/C=N/NC(=S)NC(C)C)cc1	51	-1.3	40	i	43	40
CCN1CCN(c2cc(C)c3cc(NC(=S)N4CCN(c5ccccc5F)CC4)ccc3n2)CC1	.	-0.5	.	i	99*	.
CCn1c(=NC(=O)c2ccc(S(=O)(=O)N(C)C)cc2)sc2cccc(OC)c21	.	-5.1	.	i	70*	.
O=C(CN1CCCC1)N1c2ccccc2Sc2ccc(C(F)(F)F)cc21	89	.	84	i	13	.
CCOC(=O)N1CCN(C(=O)C2CCN(Cc3cccc(OCc4ccccc4)c3)CC2)CC1	80	0.8	80	i	-10	-53
Cc1nc(C(F)(F)F)c(C(=O)N/N=C(\N)c2ccccn2)s1	.	-1.2	.	i	96*	-27
CN(C)c1ncc(CN2CCC(CO)(CCCc3ccccc3)CC2)s1	.	-0.44	.	.	.	.
Cc1cc(C)n(-c2ccc(C(=O)OCC(=O)N(CC(C)C)C3CCS(=O)(=O)C3)cc2)n1 (configuration not stated)	97	3.3*	97	i	0	14
CN1C(=O)CC(N2CCN(Cc3ccc(Cl)cc3)CC2)C1=O (configuration not stated)	107	3.9*	97	i	-8	-41
SMILES	bCat KO growth	Ins promoter up	HCT116 PTEN-null	Autophagy HCS	Lmaj promast	Insulin prom inh
CCN(CC)S(=O)(=O)c1cccc(C(=O)N/N=C/c2cccc(O)c2O)c1	8	-1.5	7	i	98*	-14
Cc1cc(N/N=C/c2ccc(Cl)cc2)nc(NCc2ccccc2)n1	49	-0.51	31	i	94*	.
Cc1ccc(CN2CCC(C(=O)NCCC(C)C)CC2)o1	88	-0.64	95	i	60*	.
COc1cc(C2CC(=O)N3CN(Cc4ccco4)CSC3=C2C#N)ccc1OCc1ccccc1 (configuration not stated)	83	0.73	87	i	-3	.
CCOc1ccc(S(=O)(=O)N(C)c2ccc(OCC(=O)Nc3ccc4[nH]c(=O)[nH]c4c3)cc2)cc1	87	0.32	92	i	13	-7
CCCN(CCC)CCCNC(=O)c1cc2cc3ccc(OC)cc3nc2o1	58	3	42	i	96*	-9
CCN(CC)c1ncnc2c1[nH]c1ccccc12	86	-0.72	80	i	60*	57
CCOC(=O)c1ccc(CN(Cc2ccccc2)S(=O)(=O)c2cccc([N+](=O)[O-])c2)cc1	85	-0.56	92	i	7	.
CC(=O)c1ccc(N2CCN(c3ccc(S(=O)(=O)NCCCN(C)C)cc3[N+](=O)[O-])CC2)cc1	.	-1.6	.	i	100*	.
Cc1cccc2cc(CN(Cc3cccnc3)C(=O)c3ccccc3F)c(Cl)nc12	83	-0.06	71	i	97*	-23
N#C/C(=C\c1ccc(-c2ccccc2[N+](=O)[O-])o1)C(=O)Nc1nc(-c2cccs2)cs1	80	0.05	88	i	1	.
N#Cc1ccccc1OCCOCCNC1CCCC1	96	.	99	i	82*	18
Cc1ccc(S(=O)(=O)N2CCN(C3CCC(c4ccccc4)CC3)CC2)cc1 (configuration not stated)	96	-1.5	87	i	96*	.
COc1ccc(N=Nc2cc(C)ccc2O)cc1	.	-0.4	.	.	.	.
CCOC(=O)CSc1nc2cc(C(=O)OC)ccc2c(=O)n1CCN1CCOCC1	99	-0.89	88	i	1	17
c1ccc(-c2cc(-c3nnc4n3N=C(c3ccc5ccccc5c3)CS4)[nH]n2)cc1	6	-1.9	1.9*	i	55*	4
COc1cc(N2CCCC2)c(OC)cc1C=O	.	-0.4	.	i	3	.

Compound activity deposited in PubChem BioAssay by several laboratories.
